High-throughput results deposited in PubChem BioAssay by National Center for Advancing Translational Sciences (NCATS).
Rows were chosen to be rich in hits. Some 9.9% of all compounds tested hit in one or more screens of this group.
Tau ThT inhib: qHTS for Inhibitors of Tau Fibril Formation, Thioflavin T Binding; Microtubule-associated protein tau (Homo sapiens), P10636; recombinant tau K18 P301L, heparin-induced fibrillization, ThT fluorescence; Potency, µM (series often up to 57.4 µM), actives largely listed as inhibitors; actives 2.1% (n = 270,000); AID 1460, 2008; note: nearly all actives have a fitted effect of over 55% in size
Target sequence (P10636 561-689 P618L limits assumed): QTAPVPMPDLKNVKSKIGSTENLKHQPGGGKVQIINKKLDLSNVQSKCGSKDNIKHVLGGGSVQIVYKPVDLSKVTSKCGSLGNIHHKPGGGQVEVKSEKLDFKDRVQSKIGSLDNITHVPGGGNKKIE
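Tau K18 P301L fragment (15 uM unlabeled plus 0.24 uM Alexa 594-labeled) in 100 mM sodium acetate pH 7 with compound, fibrillization induced by 20 uM heparin for 6 hr at 37 C. Thioflavin T (30 uM) added, fluorescence read after 1 hr (ex 450, em 510 nm).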
ALDH1A1 block: qHTS Assay for Inhibitors of Aldehyde Dehydrogenase 1 (ALDH1A1). Aldehyde dehydrogenase 1A1 (Homo sapiens), P00352. Purified ALDH1A1, NADH fluorescence, propionaldehyde substrate. Potency, µM (highest dose often 75.3 µM), usual class: inhibitors. actives 7.3% (n = 220,000). AID 1030, 2008; active = well fitted inhibition curve with a large enough effect, not every such curve was filed as active; inconclusive = small, poorly fitted or top-dose-only effect, or another doubt; inactive = no such curve, though single readings can be large or run the other way
Tau FP inhib: qHTS for Inhibitors of Tau Fibril Formation, Fluorescence Polarization | AID 1468, 2008 | K18 P301L tau heparin fibrillization, Alexa594 FP, 6 h | Potency, µM (highest dose often 57.7 µM), hits mostly inhibitors | actives 0.39% (n = 280,000); note: nearly all actives have a fitted effect of over 55% in size
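Human K18 P301L fragment (15 uM unlabeled plus 0.24 uM Alexa 594-labeled) in 100 mM sodium acetate pH 7 with compound, aggregation induced by 20 uM heparin for 6 hr at 37 C. ThT (30 uM) added for 1 hr, then Alexa 594 FP read.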
KDM4E inh: qHTS Assay for Inhibitors of Human Jumonji Domain Containing 2E (JMJD2E) | Lysine-specific demethylase 4E (Homo sapiens), B2RXH2 | JMJD2E catalytic domain, FDH-coupled NADH fluorescence (FDH is formaldehyde dehydrogenase) | Potency, µM (titrated, usually from 57.1 µM), actives largely listed as inhibitors | actives 1.6% (n = 230,000) | AID 2147, 2009; active = well fitted inhibition curve with a large enough effect, not every such curve was filed as active; inconclusive = small, poorly fitted or top-dose-only effect, or another doubt; inactive = no such curve, though single readings can be large or run the other way; note: nearly all actives have a fitted effect of over 50% in size
HPGD block: qHTS Assay for Inhibitors of HPGD (15-Hydroxyprostaglandin Dehydrogenase) | 15-hydroxyprostaglandin dehydrogenase [NAD(+)] (Homo sapiens), P15428 | purified HPGD, NADH fluorescence kinetic, PGE2 substrate | Potency, µM, hits mostly inhibitors | actives 4.3% (n = 150,000) | AID 894, 2007; active = well fitted inhibition curve with a large enough effect, not every such curve was filed as active; inconclusive = small, poorly fitted or top-dose-only effect, or another doubt; inactive = no such curve, though single readings can be large or run the other way
Target sequence (P15428 whole entry, looked up): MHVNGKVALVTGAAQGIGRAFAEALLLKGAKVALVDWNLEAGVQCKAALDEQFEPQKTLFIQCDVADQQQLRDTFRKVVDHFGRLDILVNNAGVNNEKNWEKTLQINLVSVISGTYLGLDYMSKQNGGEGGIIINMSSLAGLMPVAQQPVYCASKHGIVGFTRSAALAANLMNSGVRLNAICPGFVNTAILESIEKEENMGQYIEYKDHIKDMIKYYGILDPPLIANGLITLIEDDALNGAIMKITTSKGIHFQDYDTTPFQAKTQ
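20 nM HPGD preincubated 15 min at room temperature with compound in 50 mM Tris-HCl pH 8, 0.01% Tween 20. Started with 1 mM NAD+ and 30 uM prostaglandin E2; NADH fluorescence (360/450 nm) read 5 times over 30-s intervals, last minus first.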
Tau fluor counter: Counterscreen qHTS for Inhibitors of Tau Fibril Formation, Fluorescence Polarization; tau K18 P301L Alexa594 fluorescence, heparin fibrillization; Potency, µM (series often up to 57.7 µM); actives 0.93% (n = 280,000); note: nearly all actives have a fitted effect of over 55% in size
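Human tau K18 P301L (15 uM unlabeled, 0.24 uM Alexa 594-labeled) in 100 mM sodium acetate pH 7 with 20 uM heparin, 6 hr at 37 C. ThT 30 uM added, 1 hr ambient; Alexa 594 FP and total fluorescence read at 555/632 nm.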
Each line names hits and unclear results; the compound was inactive in the other large screens; [ ] = remark or other dose. Unless noted, calls come from the whole dose curve; as a rule, active = well fitted curve in the direction sought with a large enough effect; inconclusive = small, poorly fitted or top-dose-only effect, or another doubt; inactive = no such curve, though single readings can be large; an effect the other way counts as inactive or inconclusive.

CCOC(=O)C1(Cc2ccccc2)CCN(Cc2cc(OC)c3c(c2)OCO3)CC1	none (no result: HPGD block)
CCOc1ccc(CCNC(=O)c2sc3ncccc3c2-n2c(C)ccc2C)cc1	Tau ThT inhib inconclusive (no result: ALDH1A1 block, KDM4E inh, HPGD block)
O=C(Sc1nnc(-c2ccccc2)o1)N1c2ccccc2Sc2ccccc21	Tau ThT inhib inconclusive, ALDH1A1 block 22µM, KDM4E inh inconclusive, HPGD block 14µM, Tau fluor counter inconclusive
Cc1cc(NCc2ccccc2)nc(-c2ccccc2O)n1	Tau ThT inhib inconclusive, ALDH1A1 block inconclusive, Tau FP inhib inconclusive, KDM4E inh inconclusive, HPGD block inconclusive, Tau fluor counter 13µM[quencher]
CCN1/C(=C/C(=O)c2ccco2)Sc2ccccc21	ALDH1A1 block 25µM, KDM4E inh inconclusive
CCOC(=O)c1ccccc1NC(=O)Cn1c(=O)n(CCC(=O)N2CCc3ccccc3C2)c(=O)c2ccccc21	none (no result: ALDH1A1 block, KDM4E inh, HPGD block)
COc1ccccc1N1CCN(C(=O)CSc2nc3ncnc(N)c3[nH]2)CC1	ALDH1A1 block 28µM
Cc1c(Cl)ccc2c1NC(=O)[C@]21[C@@H]2C(=O)N(Cc3ccccc3)C(=O)[C@@H]2[C@@H]2CCCN21	ALDH1A1 block 2.8µM
O=C1C=C(c2ccccc2)C[C@H](c2cccs2)[C@H]1n1cnc([N+](=O)[O-])c1	ALDH1A1 block inconclusive
Cc1cc(C)c2c(CC(=O)Nc3ccc(S(=O)(=O)N4CCCC(C)C4)cc3)coc2c1 (stereo unspecified)	Tau FP inhib 14µM, Tau fluor counter inconclusive (no result: ALDH1A1 block, KDM4E inh, HPGD block)
COC(=O)c1ccccc1NC(=O)c1cc2nc(-c3ccccc3)cc(-c3ccccc3)n2n1	none (no result: ALDH1A1 block, KDM4E inh, HPGD block)
COc1ccccc1-c1cc2nc(C)c(CCC(=O)NC(C)CCc3ccco3)c(C)n2n1 (stereo unspecified)	Tau ThT inhib inconclusive, ALDH1A1 block inconclusive, KDM4E inh inconclusive
COc1ccc(/C=N/NC2=NCCCCC2)cc1	ALDH1A1 block inconclusive, HPGD block 13µM
CCn1c(CSCc2ccc(C)cc2)nnc1SCC(=O)N1CCN(c2ccccc2)CC1	Tau ThT inhib inconclusive, ALDH1A1 block inconclusive
Cc1cc(NC(c2nnc(-c3ccccc3)o2)c2ccccc2F)ccc1Br (stereo unspecified)	Tau fluor counter inconclusive (no result: ALDH1A1 block, KDM4E inh, HPGD block)
Nc1nc(C(=O)N2CCOCC2)nn1S(=O)(=O)c1ccc(Cl)cc1	none
CC(=O)Nc1ccc(NS(=O)(=O)c2ccc(Cl)s2)cc1	Tau ThT inhib inconclusive (no result: HPGD block)
CCOC(=O)c1ccc(NC(=O)CCc2c(C)nc3cc(-c4ccc(OC)cc4OC)nn3c2C)cc1	none (no result: ALDH1A1 block, KDM4E inh, HPGD block)
O=C(N/N=C/c1ccc[nH]1)c1ccc([N+](=O)[O-])cc1	Tau ThT inhib inconclusive
COc1ccc(C(=S)N2CCCCCC2)cc1	Tau ThT inhib inconclusive, ALDH1A1 block inconclusive, Tau FP inhib inconclusive, HPGD block 16µM
CCOCCCNC(=S)N1CCN(Cc2ccco2)CC1	ALDH1A1 block 14µM (no result: HPGD block)
Cc1cc(S(=O)(=O)N(Cc2ccccc2)Cc2ccc(N(C)C)cc2)ccc1-n1cnnn1	ALDH1A1 block inconclusive, Tau fluor counter inconclusive
O=C(Nc1ccccc1-c1nc2ccccc2[nH]1)c1ccc(S(=O)(=O)N2CCCCC2)cc1	Tau FP inhib 13µM, HPGD block inconclusive, Tau fluor counter inconclusive
S=c1[nH]c(-c2ccc(Cl)cc2)cs1	Tau ThT inhib inconclusive, ALDH1A1 block 3.2µM (no result: HPGD block)
C=CCOC(=O)C1=C(C)N=c2s/c(=C3\C(=O)N(CC(=O)O)c4ccccc43)c(=O)n2C1c1ccc(OC)cc1 (stereo unspecified)	Tau ThT inhib 4µM, Tau FP inhib inconclusive (no result: ALDH1A1 block, HPGD block)
O=C(C/C=N/OCc1ccccc1F)c1cnc(-c2ccc(Cl)cc2)s1	Tau ThT inhib inconclusive, ALDH1A1 block 22µM
COCCNC(=S)N/N=C/c1ccccc1C(=O)O	none
CC(C)COc1ccc(C(=O)Nc2onc3c2CCCC3)cc1	Tau ThT inhib inconclusive, Tau fluor counter inconclusive (no result: ALDH1A1 block, KDM4E inh, HPGD block)
O=C(Nc1cccc(Cl)c1)c1ccc(F)c(S(=O)(=O)NCc2ccc3c(c2)OCO3)c1	ALDH1A1 block inconclusive, Tau FP inhib inconclusive, Tau fluor counter 16µM[quencher]
COc1ccccc1NC(=S)N(Cc1ccc(C(=O)O)cc1)Cc1ccc(OC)c(OC)c1	none (no result: HPGD block)
Cc1ccc(S(=O)(=O)NCC23C=CC(O2)C2C(=O)N(c4ccccc4)C(=O)C23)cc1 (stereo unspecified)	Tau ThT inhib inconclusive, ALDH1A1 block 3.5µM, HPGD block inconclusive
CCN1C(=O)C(CC(=O)Nc2ccc(C)cc2C)Nc2cc(S(=O)(=O)N(C)C)ccc21 (stereo unspecified)	ALDH1A1 block 28µM (no result: HPGD block)
CC1COC(Cn2c3ccccc3c3ccccc32)O1 (stereo unspecified)	none (no result: ALDH1A1 block, HPGD block)
